Assay outcomes: PubChem BioAssay, National Center for Advancing Translational Sciences (NCATS)
TRHR enhancer-1: allosterically enhances the human TRH receptor | AID 493056 | 360,000 compounds, 0.66% hits | TRHR cells, fluo-8 calcium fluorescence, EC20 TRH enhancement | enhancement, % at 2 µM; in the data active = enhancement above about 30%; note: 0% is about no effect
Target sequence (P34981 whole entry, looked up): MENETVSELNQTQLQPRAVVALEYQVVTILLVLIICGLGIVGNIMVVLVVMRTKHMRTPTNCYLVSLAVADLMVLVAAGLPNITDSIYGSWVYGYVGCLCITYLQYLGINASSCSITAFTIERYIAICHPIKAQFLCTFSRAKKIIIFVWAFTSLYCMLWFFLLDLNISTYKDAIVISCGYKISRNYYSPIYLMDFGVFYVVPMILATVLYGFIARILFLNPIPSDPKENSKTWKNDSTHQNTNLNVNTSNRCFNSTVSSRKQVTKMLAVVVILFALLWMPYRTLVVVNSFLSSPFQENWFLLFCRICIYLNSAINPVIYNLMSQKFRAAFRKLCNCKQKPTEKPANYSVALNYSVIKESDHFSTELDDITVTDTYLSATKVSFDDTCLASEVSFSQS
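Enhancer read-out: after compound pinning and an initial kinetic agonist-mode read, an EC20 of TRH (10 nM final) was injected and fluo-8 calcium signal (Ex 480/Em 530) followed at 1 s/cycle for 100 cycles in TRHR-expressing cells.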
D1 agonist: activates the human D1 dopamine receptor | HEK293 T-REx D1 cells, calcium flux, agonist mode | P21728 | 360,000 compounds, 1% hits | activation, % at 2 µM; in the data active = activation above about 30%; note: 0% is about no effect
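Agonism was scored from calcium flux recorded over 180 s (1 read/s) after pintool compound addition, following a 10-cycle baseline. Cells were inducible force-coupled HEK293 TREx D1, plated overnight at 30 C and loaded with no-wash calcium dye.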
TRHR agonist-1: activates the human TRH receptor. P34981. activation, % at 2 µM. 360,000 compounds, 0.18% hits. TRHR cells, calcium flux fluo-8, FDSS agonist mode; in the data active = activation above about 30%; note: 0% is about no effect
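In this calcium-flux screen, cells bearing human TRHR are dye-loaded with fluo-8, baselined for 10 cycles, then exposed to library compounds; positive kinetic calcium responses during the agonist phase mark hits, with TRH as control.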
D1 antagonist: blocks dopamine activation of the human D1 receptor. P21728. activity change, negative = inhibition, % at 10 µM. HEK293 TREx D1 cells, calcium flux, dopamine EC80; stronger effect = lower value. 360,000 compounds, 3.2% hits; in the data active = activity change below about -30%; note: % is set by controls: 0 for no effect and ±100 for the full control effect
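Using tetracycline-induced force-coupled D1 Hek293 cells and a calcium dye, signals were followed for 180 s after compound, then for 180 s after EC80 dopamine, to detect inhibitors.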
D1 potentiator: enhances dopamine response at the human D1 receptor. HEK293 TREx D1 cells, calcium flux, dopamine EC20 potentiation. AID 504651. 360,000 compounds, 0.036% hits. potentiation, % at 10 µM. P21728; in the data active = potentiation above about 30%; note: 0% is about no effect
TRHR enhancer-2: human TRH receptor allosteric enhancement confirmation; shares compounds with TRHR enhancer-1; TRH receptor cell assay, enhancer confirmation qHTS; activity change, negative = inhibition, % at 46.1 µM; 970 tested, under 10 active;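 note: compound effect scored on response to added TRH at EC20 of 10 nM; 0% is about no effect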
TRHR agonist-2: human TRH receptor agonism confirmation | Potency, µM (series often up to 46.1 µM), for the others: top-dose activation, most hits filed as activators | AID 493078 | shares compounds with TRHR enhancer-1 | 970 compounds, 8% hits | TRHR-expressing cells, agonist activation read-out; note: potency is the fitted concentration of half-maximal effect; 0% is about no effect; nearly all actives have a fitted effect of over 75% in size
An asterisk follows results filed as active; ? = inconclusive; / = not tested or not shown. In the library only some 4.7% were active in any assay of this set; here they are far more common. Unless noted, calls come from the whole dose curve; as a rule, active = well fitted curve in the direction sought with a large enough effect; inconclusive = small, poorly fitted or top-dose-only effect, or another doubt; inactive = no such curve, though single readings can be large; an effect the other way counts as inactive or inconclusive.

SMILES | TRHR enhancer-1 | D1 agonist | TRHR agonist-1 | D1 antagonist | D1 potentiator | others
N#Cc1ccccc1S(=O)(=O)N1CCN(C(=O)C2COc3ccccc3O2)CC1 (stereo not drawn) | 54* | 1 | 0 | -1 | 8 | TRHR enhancer-2=-10;TRHR agonist-2=?
CN1CCS/C1=C\C=C1/SC(=S)N(CC(=O)O)C1=O | 2 | 129* | 29 | 6 | -7 | TRHR enhancer-2=23;TRHR agonist-2=21µM*
CCC(=O)Nc1ccccc1-c1nc2ccccc2n(C(CC)C(=O)Nc2cccc(Cl)c2)c1=O (stereo not drawn) | 10 | -1 | 0 | -21 | -3
CCN(CC)c1ccc(/C=C2\SC(N)=NC2=O)cc1 | 27 | 60* | 29 | 8 | 0 | TRHR enhancer-2=1;TRHR agonist-2=?
COc1ccc(/C=C2/SC(=S)N(Cc3ccccc3)C2=O)cc1O | -7 | 8 | -1 | 4 | -3
O=C(NCc1ccccc1)c1ccc(NC(=O)N2CCSc3ncccc32)cc1 | 0 | 4 | -1 | -24 | -3
c1ccc2c(c1)ncn2CCCCOc1ccc2c(c1)CCC2 | 51* | 7 | -1 | -12 | 6 | TRHR enhancer-2=-8;TRHR agonist-2=-1%
COc1ccc(CN2CCC(C(=O)Nc3ccc(Oc4ccccc4)nc3)CC2)cc1F | 72* | 31* | 2 | -24 | -9 | TRHR enhancer-2=-2;TRHR agonist-2=?
Cc1ccc(NC(=O)c2ccc(CNS(=O)(=O)c3ccc4c(c3)C(C)(C)C(=O)N4C)cc2)cc1C | 0 | 0 | 0 | -3 | 2
Cc1ccnc(NC(=O)CCC(=O)N(Cc2ccco2)C(C(=O)NC(C)C)c2ccc(F)cc2)c1 (stereo not drawn) | 43* | 3 | 0 | 0 | 0 | TRHR enhancer-2=-10;TRHR agonist-2=0%
CCOC(=O)c1c(C)oc2nc(C)nc(NCCCN3CCN(c4ccccc4OC)CC3)c12 | 4 | 0 | -1 | -4 | -4
COc1cccc(CN(C)C(=O)c2ccc(S(=O)(=O)Nc3ccccc3F)cc2)c1OC | 48* | 1 | 0 | 2 | -6 | TRHR enhancer-2=-3;TRHR agonist-2=4%
CC(SCc1ccccc1)C(=O)Nc1ccccc1F (stereo not drawn) | 56* | 3 | 0 | -1 | -5 | TRHR enhancer-2=1;TRHR agonist-2=0%
Cc1ccc2c(c1)c(Sc1ccccc1)c(CC(=O)O)n2C | 20 | 3 | 99* | 8 | 8 | TRHR enhancer-2=-7;TRHR agonist-2=1%
CCOC(=O)Cn1c(=O)n(-c2ccccc2OC)c2nc(-c3ccccc3C)nc(C(N)=O)c21 | -7 | 4 | 0 | 10 | 3
COc1ccc(Nc2nc(N)c([N+](=O)[O-])c(N3CCN(C)CC3)n2)cc1 | 46* | 1 | 0 | -12 | -1 | TRHR enhancer-2=1;TRHR agonist-2=1%
Cc1ccc(NC(=O)c2ccc(S(=O)(=O)Nc3c(C)n(C)n(-c4ccccc4)c3=O)cc2)nc1 | 3 | 4 | 0 | 7 | -4
COc1cccc(C(=O)/C=C/Nc2ccc(S(=O)(=O)Nc3onc(C)c3C)cc2)c1 | 2 | 1 | 0 | -3 | -9
CCC(C(=O)NCc1cccnc1)c1ccccc1 (stereo not drawn) | 42* | 1 | 0 | 13 | -5 | TRHR enhancer-2=-2;TRHR agonist-2=-1%
Cc1c(NC(=O)/C(C#N)=C/c2ccc(-c3ccc(Cl)c(Cl)c3)o2)c(=O)n(-c2ccccc2)n1C | 7 | 0 | -1 | -22 | -12
CC(=O)Nc1cc(NC(C)=O)c(N=Nc2ccccc2)cc1C | 63* | 1 | 0 | 6 | -1 | TRHR enhancer-2=-3;TRHR agonist-2=2%
Cc1c(NC(=O)CN2C(=O)NC(C)(c3ccccc3)C2=O)c(=O)n(-c2ccccc2)n1C (stereo not drawn) | 48* | 3 | 0 | -32* | -5 | TRHR enhancer-2=-2;TRHR agonist-2=0%
CN1/C(=C\C(=S)NC(=O)c2ccc([N+](=O)[O-])cc2)C(C)(C)c2ccccc21 | 48* | 1 | -1 | -5 | -5 | TRHR enhancer-2=-4;TRHR agonist-2=2%
Cc1ccc(OCc2cc(C(=O)N(C)Cc3cnn(-c4ccccc4C)c3)no2)cn1 | 43* | 8 | -1 | -14 | 4 | TRHR enhancer-2=-6;TRHR agonist-2=0%
CCC(O)(CCN1CCCCC1)c1ccccc1 (stereo not drawn) | -3 | 1 | 0 | 16 | 0
SMILES | TRHR enhancer-1 | D1 agonist | TRHR agonist-1 | D1 antagonist | D1 potentiator | others
Cc1ccc(NS(=O)(=O)c2cccc(C(=O)NCC(c3ccco3)N3CCCC3)c2)cc1 (stereo not drawn) | 3 | 44* | 3 | 13 | /
COc1ccc(/C=C/C(=O)c2ccc3c(c2)OCO3)c(OC)c1 | -4 | 9 | 0 | 7 | -7
CCOc1ccc(-c2cc(C(=O)OC)nc3c2c(=O)n(C)c(=O)n3C)cc1 | 43* | 2 | 0 | 27 | -4 | TRHR enhancer-2=-6;TRHR agonist-2=0%
O=C(NC1CCCC1)c1ccc(Cl)c(S(=O)(=O)N2CCCCC2)c1 | -1 | -1 | 0 | 0 | -3
O=C(COC(=O)CC(c1ccccc1)c1ccccc1)NCc1ccc(Cl)cc1 | -6 | 29 | 4 | -34* | -6
C/C(=N\NC(=O)c1ccc(O)cc1)c1ccc(N2CCOCC2)cc1 | 0 | 2 | 0 | -22 | -5
CCCCNC(=O)CCSc1nc(-c2ccc3c(c2)OCO3)cc(C(F)(F)F)n1 | 5 | 5 | -1 | -6 | -1
COc1ccc(CNCC(O)COc2ccc(C)cc2[N+](=O)[O-])cc1 (stereo not drawn) | 2 | 22 | 34* | -10 | -14 | TRHR enhancer-2=4;TRHR agonist-2=2%
C=CCN=C1S/C(=C\c2ccc(Cl)cc2)C(=O)N1CC=C | 2 | 4 | 0 | -22 | -6
O=C(NCCN1CCOCC1)c1ccc(/C=C2\Sc3ccccc3N(Cc3ccccc3F)C2=O)cc1 | 2 | 8 | 0 | -12 | 0
Cc1c(C)c2cc3c(C)coc3cc2oc1=O | 41* | 2 | 0 | -20 | -4 | TRHR enhancer-2=-8;TRHR agonist-2=-1%
O=C1c2ccccc2C(Nc2cccnc2)N1Cc1ccccc1Cl (stereo not drawn) | 33* | 1 | -1 | -12 | -5
CCN(C(=O)CSc1nc2ccccc2nc1Cc1cccc(OC)c1)c1cccc(C)c1 | -3 | 21 | 2 | -6 | -1
CCOCCCNC(=O)C1CCN(C(=O)c2cc3sccc3n2C)CC1 | 4 | -1 | 0 | -84* | -6
CC1CCN(S(=O)(=O)c2ccc3[nH]ccc3c2)CC1 | 5 | -4 | 0 | 12 | 3
CCc1ccc2nc(N(Cc3cccnc3)C(=O)c3cccs3)sc2c1 | -3 | 23 | -1 | / | -1
COc1cccc2cc(-c3nnc(SCC(=O)Nc4ccc(NC(C)=O)cc4)n3C)oc12 | -1 | 1 | 0 | -57* | -2
O=C(N/N=C/c1ccco1)Nc1ccccc1 | 7 | 5 | 0 | 16 | 3
COc1ccc(CCNC(=O)C(=O)NCC2OCCN2S(=O)(=O)c2ccc(Cl)cc2)cc1 (stereo not drawn) | 2 | 9 | 0 | -24 | -11
Oc1ccc(/C=N/N(c2ccccc2)c2ccccc2)c(O)c1O | -2 | 1 | 1 | -9 | -4
